Shown are actives, neighbours in structure and some others; about 4.2% of the full set was active somewhere.
SW480 rerep = DNA re-replication induction in SW480 cells; SW480 DNA re-replication, Hoechst DNA content imaging, 48 h; Potency, µM (titrated, usually from 46.1 µM), actives largely listed as activators; 1.8% of 340,000 active; also: nearly all actives have a fitted effect of over 55% in size
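Image-based DNA-content assay: after two days of treatment, nuclei were labelled with the DNA dye Hoechst and imaged, and hits were compounds raising the count of nuclei showing high fluorescence intensity.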
Mito fusion act = blocks mitochondrial division or promotes mitochondrial fusion; S. cerevisiae fusion-defective mutant growth rescue, CellTiterGlo 48 h; 0.23% of 320,000 active; Potency, µM (top dose mostly 46.1 µM), actives largely listed as activators; also: nearly all actives have a fitted effect of over 45% in size
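Luminescent cell viability in 1536-well qHTS format served as the measure of rescued growth in ts fusion-mutant S. cerevisiae cultured on non-fermentable YPEG for 48 hours at 37C.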
MCF10A rereplic = DNA re-replication induction in MCF 10a cells; MCF 10A DNA re-replication, Hoechst nuclear intensity, 48 h; Potency, µM (highest dose often 46.1 µM), actives largely listed as activators; 2.9% of 350,000 active; also: nearly all actives have a fitted effect of over 50% in size
AT treatment = potential ataxia-telangiectasia treatments restoring KAP-1 phosphorylation | Potency, µM (top dose mostly 57.5 µM), actives largely listed as activators | 0.19% of 320,000 active | F2112 A-T fibroblasts, KAP-1 phosphorylation AlphaLISA; neocarzinostatin DNA damage 30 min before lysis; also: nearly all actives have a fitted effect of over 45% in size
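ATM-like activity read as KAP-1 phosphorylation via AlphaLISA donor/acceptor antibody pairs after lysis and 6 hr at 25C. Cells were ATM-null patient fibroblasts (F2112, hTERT), dosed 60 min, then exposed to the DSB inducer NCS for 30 min.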
a7 integrin act = activators of alpha7 integrin expression for muscular dystrophy; alpha7betagal myoblasts, beta-gal FDG fluorescence, 48 h; 0.064% of 350,000 active; Potency, µM (titrated, usually from 38.3 µM), usual class: activators; also: nearly all actives have a fitted effect of over 60% in size
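Alpha7betagal+/- myoblasts (passage 13) were plated 16-24 hr, then exposed to compounds (1:260 dilution of DMSO stock) for 48 hours at 37C. After MPER lysis, β-galactosidase reporter activity was read as FDG fluorescence (ex 480/em 540) after 30 minutes.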
A number is an active result; – = inactive; ? = inconclusive; · = no result given; ! = a repeat was not active; [ ] = remark or other dose. Calls follow the shape of the dose curve; as a rule, active = well fitted activation curve with a large enough effect; inconclusive = small, poorly fitted or top-dose-only effect; inactive = no such curve, though single readings can be large or run the other way.

SMILES	SW480 rerep	Mito fusion act	MCF10A rereplic	AT treatment	a7 integrin act
O=C(NC(=S)Nc1ccc(CN2CCCCC2)cc1)c1cccc(OCc2ccccc2)c1	–	–	23µM	–	–
C=CCn1c(SCC(=O)Nc2ccc(N3CCOCC3)cc2)nnc1-c1ccncc1	–	–	–	–	–
CN(Cc1nc2c(s1)CCCC2)C(=O)CCc1nnc(-c2ccc3c(c2)OCO3)o1	–	–	–	–	–
C[C@@H]1CN([C@H](C)CO)C(=O)CCCn2nncc2CO[C@H]1CN(C)C(=O)NC1CCCCC1	·	·	·	·	–
COC(=O)N1C(=O)[C@@](c2ccc(OC)cc2)(C(C)C)N1C(=O)OC	21µM	–	?	–	–
COc1ccccc1NC(=O)C1=C(C)Nc2ncnn2C1c1ccccc1C (stereo not drawn)	4.1µM	–	–[0.0737 µM]	–	–
CC(C)Cc1nc2oc3c(Cl)ncnc3c2c2c1CCCC2	–	–	29µM	–	–
Cc1cccc(-n2cc(CN(C)Cc3nccn3C)c(-c3cccc(F)c3)n2)c1	18.4µM	–	?	–	–
O=c1cc(O)n(-c2ccc(Cl)cc2)c(=S)[nH]1	–	–	–	–	–
COc1ccccc1N1CCN(C(=O)c2c(-c3c(F)cccc3Cl)noc2C)CC1	?	–	?	–	–
COc1cc2c(cc1OC)/C(=C/c1ccc(Cl)cc1)C(=O)OC2	?	?	13µM	–	–
CCOc1ccc(S(=O)(=O)N(CC(=O)N/N=C/c2ccc(-c3ccc([N+](=O)[O-])cc3)o2)c2ccccc2)cc1	21µM	–	0.82µM	–	–
NNC(=O)CSc1cccc2cccnc12	–	–	–	–	–
Cc1ccc(C)c(-n2sc3ccc(F)cc3c2=O)c1	18µM	–	?	–	–
N=c1c(C(=O)NC2CCCC2)cc2c(=O)n3ccccc3nc2n1C1CCCC1	16µM	–	–	–	–
Cc1ccc([C@H]2C[C@@H](O)[C@H](n3cc(C4CC4)nn3)CN2CC2CCCCC2)cc1	·	·	·	·	–
COc1ccc(-c2ccc3c(c2)S(=O)(=O)c2cccc(C(=O)N4CCN(C5CCCCC5)CC4)c2C3=O)cc1OC	21µM	·	21µM	–	–
CC(=O)Nc1cc2c(cc1[N+](=O)[O-])-c1ccccc1C2O (stereo not drawn)	?	·	18µM	·	–
c1ccc(CN2CCC(=NNc3nc4ccccc4[nH]3)CC2)cc1	23µM	–	?	–	–
Cc1sc2nc(C(C)C)nc(SCC(=O)N3c4ccccc4CC3C)c2c1C (stereo not drawn)	–	–	?	–	–
COc1ccc(Cn2c(O)c(C=Nc3ccc(O)cc3)c3ccccc3c2=O)cc1	?	?	6.5µM	–	–
COc1ccccc1N1CCN(C(=O)/C=C/c2ccc(C)cc2)CC1	–	–	23µM	–	–
O=C(CCC(F)(F)F)N1CCCC(N2CCN(c3cccc(Cl)c3)CC2)C1 (stereo not drawn)	–	·	–	·	–
Cc1ccc(-c2cnc3c(Cl)c(C)nn3c2)cc1	10µM	–	?	–	–
COc1ccc(-c2ccc(-c3cc(=O)oc4cc(OC)c(OC)c(OC)c34)cc2)cc1F	–	·	?	–[11.5 µM]	–
SMILES	SW480 rerep	Mito fusion act	MCF10A rereplic	AT treatment	a7 integrin act
Cc1cc(SCC(=O)N/N=C/c2ccc(C(=O)O)cc2)nc2ccccc12	–	–	–	–	–
COc1ccccc1NC(=O)CN(C)S(=O)(=O)c1cccc2cccnc12	–	–	–	–	–
CCNc1nc(NCC)nc(N/N=C/c2ccc([N+](=O)[O-])o2)n1	?	–	–	–	–
CCN(CC)C(=O)[C@H]1CC(CC(=O)NCCC2=CCCCC2)C(=O)N2CCc3c([nH]c4ccccc34)[C@]12C (stereo partly drawn)	?	·	–	–	–
COc1ccccc1-c1sc2cc3c(cc2c1C#CCO)OCO3	–	?	21µM	–	–
COc1ccc(S(=O)(=O)NCC(=O)Nc2ccc3c(c2)OCCO3)cc1OC	–	–	–	–	–
CN(C)c1ncnc2c1ncn2C1OC(CO)C(O)C1O (stereo not drawn)	7.3µM	–	?	–	–
CC(=O)C1(C)CCC2C3C=C(C)C4=CC(=O)CCC4(C)C3CCC21C (stereo not drawn)	–	·	16.4µM	·	–
CCOC(=O)c1cc([N+](=O)[O-])c([N+](=O)[O-])cc1NC(C)=O	?	–	10µM	–	–
Cc1noc(/C=C/N(C)C)c1S(=O)(=O)N1CCC(C(=O)NC(C)(C)C)CC1	–	–	–	–	–
O=C(O)CC1(CC(=O)NCc2ccc(F)cc2)CCCCC1	–	–	–	–	–
O=C(CSc1nc2nc(-c3cccs3)cc(C(F)(F)F)c2c(=O)[nH]1)Nc1ccc(F)c(F)c1	–	–	18µM	–	–
CCCCC(=O)/C=C/n1c(=S)oc2ccccc21	6.5µM	–	2.9µM	–	–
Cc1ccc(S(=O)(=O)N/N=C/c2ccc(O)c(O)c2)cc1[N+](=O)[O-]	21µM	–	–	–	–
N#CCCN(C(=O)c1cc2c(s1)-c1ccccc1S(=O)(=O)C2)c1ccccc1	–	–	–	–	–
Nc1nccs1	–	·	–	·	·
CCCCN1CN(S(=O)(=O)c2ccc(OC)cc2)c2nc3ccccc3nc21	–	–	–	–	–
Cc1cc2cc(CN(CC3CCCO3)C(=S)Nc3ccccc3)c(=O)[nH]c2cc1C (stereo not drawn)	?	?	10µM	–	?
Clc1ccc2nc(-c3ccncc3)cc(-c3ccccc3)c2c1	–	–	–	·	–
NC(=O)CCC1NC(=S)N(Cc2ccccc2)C1=O (stereo not drawn)	–	–	–	–	–
Nc1nonc1-n1nnc(C(=O)N/N=C/c2ccc(Cl)cc2Cl)c1CN1CCCC1	3.7µM	–	–	–	–
Cc1nc(NC(=O)/C=C/c2ccccc2)sc1C(=O)NCCO	–	–	–	–	–
N#Cc1c(NC(=O)C2CC(c3ccccc3O)=NO2)sc2c1CCC2 (stereo not drawn)	–	–	?	–	?
C=CCC[C@H](Cc1ccc(F)cc1)C(=O)OC[C@@H](Cc1c[nH]c2ccccc12)NC(=O)[C@H](CC=C)CC(=O)N(CCO)Cc1ccccc1	?	·	18.4µM	–	–
CCN1C/C(=C\c2cc(OC)c(OC)c(OC)c2)C2=NN(c3ccccc3)C(c3cc(OC)c(OC)c(OC)c3)C2C1 (stereo not drawn)	?	·	?	·	–
O=[N+]([O-])c1ccc(O)c2ncccc12	7.31µM	?	14.6µM!	–	·

Source: PubChem
